Test results as given in PubChem BioAssay (Tox21).
Inconclusive results are not listed. Activity calls are given as the source filed them. Calls come from the whole dose curve; as a rule, active = well fitted activation curve with a large enough effect in the signal ratio in the repeat runs (not every such curve was filed as active); inconclusive = weak or mixed curves; inactive = flat fitted curve, though single readings scatter; the % refers to the signal ratio.

Assay: qHTS assay to identify small molecule agonists of the hypoxia (HIF-1) signaling pathway (AID 1224846)
Conditions: HRE-bla ME-180 cells, beta-lactamase ratio, 17 h; series mostly up to 76.8 µM
Excerpt: U.S. Tox21 Program National Center for Advancing Translational Sciences [NCATS] NIH Chemical Genomics Center [NCGC] U.S. Environmental Protection Agency [EPA] National Institutes of Environmental Health Sciences [NIEHS] National Toxicology Program [NTP] U.S. Food and Drug Administration [FDA] Tox21 Assay Overview: Hypoxia-inducible factor-1 (HIF-1) is the major hypoxia-regulated transcription factor that controls cellular responses to low oxygen concentration. HIF-1 is composed of two subunits: hypoxia responsive HIF-1-alpha and constitutively expressed HIF-1-beta, which is also known as aryl hydrocarbon receptor nuclear translocator. During hypoxic conditions, HIF-1-alpha heterodimerizes with HIF-1-beta and translocates into the nucleus where the HIF-1 complex binds to the hypoxia-response element (HRE) and activates expression of target genes such as VEGF (vascular endothelial growth factor). The HIF-1 pathway is essential to normal growth and development, and is involved in the pathophysiology of cancer, inflammation, and ischemia. Using a beta-lactamase reporter-gene under control of the hypoxia response element, a cell-based assay [CellSensor(TM) HRE-bla ME-180 from Life Technologies, Carlsbad, CA] was used to measure hypoxia-induced signaling. Tox21 10K library compounds were measured for their ability to induce the reporter gene activity.
Tox21 Assay Protocol Summary: HRE-bla ME-180 cells were dispensed at 2,000 cells per well in 6 uL of assay medium containing 0.5% dialyzed FBS into black wall/clear-bottom 1536-well plates using a Multidrop Combi (Thermo Scientific, Waltham, MA) dispenser. After the assay plates were incubated at 37C and 5% CO2 for 5 hrs, 23 nL of compounds dissolved in DMSO, positive controls or DMSO only was transferred to each well of the assay plate using a Pintool station (Kalypsys, San Diego, CA). The assay plates were incubated at 37C and 5% CO2 for 17 hrs. One uL of LiveBLAzerTM B/G FRET substrate (CCF4-AM) (Life Technologies) was added to each well using a Flying Reagent Dispenser (Aurora Discovery, San Diego, CA).
% is set by controls: 0 for no effect and ±100 for the full control effect.

Structure (SMILES)	outcome	activation
O=C1OC(=O)c2cc(Oc3ccc4c(c3)C(=O)OC4=O)ccc21	inactive	–
O=C(O)c1ccccc1C(=O)OCc1ccccc1	inactive	–
COc1cc(C=O)ccc1OC(=O)C(C)C	inactive	–
O=C(O)c1c(Cl)ccc(Cl)c1Cl	inactive	–
CO[Si](CCCS)(OC)OC	inactive	–
C=CCOc1cc(Cl)ccc1C(=O)NCCN(CC)CC	inactive	–
C/C=C(\C)C(=O)OCC/C=C\CC	inactive	–
CCCCCCCCCCCCC1CO1 (stereo not given)	inactive	–
C=CCOC(=O)c1ccc(C(=O)OCC=C)c(C(=O)OCC=C)c1	inactive	–
C1=CCC(c2ccccc2)CC1 (stereo not given)	inactive	–
CC(=O)c1ccc2c(c1)CCCC2	inactive	–
C=CCCCCCCCCCCC	–	-0.397% [at 7.01 µM] (inactive)
CC1=NN(c2ccc(S(=O)(=O)O)cc2)C(=O)C1N=Nc1ccccc1 (stereo not given)	inactive	–
Cc1cc(C)cc([N+](=O)[O-])c1	inactive	–
CO/N=C(/C(=O)N[C@@H]1C(=O)N2C(C(=O)O)=C(Cn3nnc(C)n3)CS[C@H]12)c1csc(N)n1	inactive	–
CCCCC(CC)COC(=O)c1ccccc1 (stereo not given)	inactive	–
CC(=O)N(CC(O)CO)c1c(I)c(C(=O)NCC(O)CO)c(I)c(C(=O)NCC(O)CO)c1I (stereo not given)	inactive	–
NS(=O)(=O)c1ccc(Cl)c(S(N)(=O)=O)c1	inactive	–
CC(=O)OC(C)(C)Cc1ccccc1	inactive	–
Cc1cccc(NC(=S)N(C)C)c1	inactive	–

Structure (SMILES)	outcome	activation
CC(C)SCc1ccco1	inactive	–
C=C(C)C(=O)OC	inactive	–
COc1ccc(OC)c(NC(=O)CC(C)=O)c1	inactive	–
O=S(=O)(O)CCO	inactive	–
CCOC(=O)CC(CC(=O)OCC)(OC(C)=O)C(=O)OCC	inactive	–
C[CH2][Ge]([Cl])([CH2]C)[CH2]C	inactive	–
CCCCCCCCCCCCCC(=O)OC	inactive	–
CCCCCCCCCCCCC	inactive	–
CC1=CC[C@H](CC=O)C1(C)C	inactive	–
CCCCC(CC)C(=O)OC(C)C (stereo not given)	inactive	–
CC(=O)OC(C(=O)c1ccccc1)c1ccccc1 (stereo not given)	inactive	–
CC(C)COC(=O)CC(C(=O)OCC(C)C)S(=O)(=O)O (stereo not given)	inactive	–
Cc1oc(=O)oc1CN1CCN(c2cc3c(cc2F)c(=O)c(C(=O)O)c2n3C(C)S2)CC1 (stereo not given)	inactive	–
CC(=O)OCCCc1ccccc1	inactive	–
CCCCCCCC[Si](OCC)(OCC)OCC	inactive	–
CCCOCCOCCOCCO	inactive	–
CC(C)COC(=O)COc1ccc(Cl)cc1Cl	inactive	–
COC(OC)C(C)c1ccccc1 (stereo not given)	inactive	–
Cc1nc2n(c(=O)c1CCN1CCC(C(=O)c3ccc(F)cc3)CC1)CCS2	inactive	–
CCC(=O)OCCC(C)CCC=C(C)C (stereo not given)	inactive	–
